Results: PubChem BioAssay (Tox21)
Results filed as inconclusive are left out. A call without a number means that no potency is given here. Activity calls are given as the source filed them. The call rests on the fitted dose curve.

Experiment: qHTS assay to identify small molecule agonists of the NFkB signaling pathway - cell viability counter screen (AID 1159515); further: nearly all actives have a fitted effect of over 55% in size
Conditions: NFkB-bla ME-180 viability, CellTiter-Glo luminescence, 5 h; series mostly up to 61 µM
Source text: National Center for Advancing Translational Sciences [NCATS]
NIH Chemical Genomics Center [NCGC]
U.S. Environmental Protection Agency [EPA]
National Institutes of Environmental Health Sciences [NIEHS]
National Toxicology Program [NTP]
U.S. Food and Drug Administration [FDA]
Transcription factors and their stimulated target gene expression play pivotal roles across many cellular processes including responses to environmental stimuli. Proper regulation of associated pathways is critical to maintain cell health and function. Constitutive activation of transcription factor pathways has been implicated in tumors as it may block cellular functions such as apoptosis and lead to invasion and metastasis. One important transcription factor that stimulates gene expression in response to cytokines, UV radiation, and other stimuli is nuclear factor-kappa B (NFkB). To measure activation of the NFkB pathway, the CellSensor NFkB-bla ME-180 cell line (Life Technologies, Carlsbad, CA) that stably expresses beta-lactamase reporter gene under the regulation of a NF-kB response element was used. This assay allows measurement of the NFkB pathway activity induced by compounds in a ME-180 cell line. This system quantitates NF-kB activity using a FRET-based assay system where beta-lactamase expression disrupts FRET, allowing for fluorescent measurement of activity. This cell line has been used to screen the Tox21 10K compound library and to identify compounds that induce the NFkB pathway activity. The cytotoxicity of the Tox21 compound library against the NFkB-bla ME-180 cell line was tested in parallel by measuring cell viability using the CellTiter-Glo assay in the same wells.
Tox21 Assay Protocol Summary:
NFkB-bla ME-180 cells were dispensed at 2,000 cells/6 uL of assay medium per well into black wall/clear-bottom 1536-well plates using a Multidrop Combi (ThermoFisher Scientific, Waltham, MA) dispenser. After the assay plates were incubated at 37 C and 5% CO2 for an overnight, 23 nL of compounds dissolved in DMSO, positive controls or DMSO only was transferred to the assay plate by a Pintool station (Kalypsys, San Diego, CA). The assay plates were incubated at 37 C and 5% CO2 for 5 hr. One uL of LiveBLAzer B/G FRET substrate (Life Technologies) was added using a Flying Reagent Dispenser (Aurora Discovery, San Diego, CA) and the plates were incubated at room temperature for 1.5 hr. Fluorescence intensity (405 nm excitation, 460 nm and 530 nm emissions) was measured using an Envision plate reader (PerkinElmer, Shelton, CT). For cytotoxicity, 3 ul/well of CellTiter-Glo reagent was added into the assay plates using an FRD. After 30 min incubation at room temperature, the luminescence intensity was measured using a ViewLux plate reader (PerkinElmer).
Potency means the concentration at half of the fitted maximal effect.

Compound	Potency
CCOc1cc(C(C)(C)C)ccc1C1COC(c2c(F)cccc2F)=N1 (stereo not given)	inactive
S=C=Nc1cccc2ccccc12	21.7 µM (active)
CCC[CH2][Sn]([CH2]CCC)([CH2]CCC)[O]C(=O)c1ccccc1	0.436 µM (active)
Oc1c(Cl)c(Cl)cc(Cl)c1Cl	inactive
O=c1c(C2CC(c3ccc(-c4ccc(Br)cc4)cc3)Cc3ccccc32)c(O)sc2ccccc12 (stereo not given)	inactive
CCOP(=O)(NC(C)C)Oc1ccc(SC)c(C)c1 (stereo not given)	inactive
O=[N+]([O-])c1cc(C(F)(F)F)c(Cl)c([N+](=O)[O-])c1Cl	54.9 µM (active)
COC(=O)N(C(=O)N1CO[C@@]2(C(=O)OC)Cc3cc(Cl)ccc3C2=N1)c1ccc(OC(F)(F)F)cc1	inactive
[Hg+2].[I-].[I-]	7.76 µM (active)
CC(C)[C@H](C(=O)O[C@H](C#N)c1cccc(Oc2ccccc2)c1)c1ccc(Cl)cc1	inactive
CC[C@H](C)[C@H]1O[C@]2(C=C[C@@H]1C)C[C@@H]1C[C@@H](C/C=C(\C)[C@@H](O[C@H]3C[C@H](OC)[C@@H](O[C@H]4C[C@H](OC)[C@@H](O)[C@H](C)O4)[C@H](C)O3)[C@@H](C)/C=C/C=C3\CO[C@@H]4[C@H](O)C(C)=C[C@@H](C(=O)O1)[C@]34O)O2	28.9 µM (active)
CCCN(CCC)c1c([N+](=O)[O-])cc(S(N)(=O)=O)cc1[N+](=O)[O-]	52.2 µM (active)
CCCCCCCCc1ccc(O)cc1	49.3 µM (active)
O=[N+]([O-])c1ccc2ccc3cccc4ccc1c2c34	inactive
C=CCC1=C(C)C(OC(=O)C2C(C=C(C)C)C2(C)C)CC1=O (stereo not given)	58.3 µM (active)
CCOP(=S)(OCC)OC(Cl)C(Cl)(Cl)Cl (stereo not given)	inactive
CC1CCC(C(C)C)C(OC(=O)c2ccccc2N)C1 (stereo not given)	34.2 µM (active)
CCc1nn(C)c(C(=O)NCc2ccc(C(C)(C)C)cc2)c1Cl	54.9 µM (active)
CC(C)C1CCC(Cc2ccc(Cl)cc2)C1(O)Cn1cncn1 (stereo not given)	54.4 µM (active)
O=c1oc2ccccc2c(O)c1Cc1c(O)c2ccccc2oc1=O	inactive

Compound	Potency
CN(C)c1ccc(N=Nc2ccccc2)cc1	inactive
C[C@]12CC[C@@H]3c4ccc(OC(=O)N(CCCl)CCCl)cc4CC[C@H]3[C@@H]1CC[C@@H]2O	inactive
Oc1ccc(C2(c3ccc(O)cc3)c3ccccc3-c3ccccc32)cc1	54.9 µM (active)
c1ccc2c(c1)[nH]c1cnccc12	inactive
O=[N+]([O-])O.O=[N+]([O-])O.[Cd]	inactive
CCCCCCCCCCCCCCCCCCn1cc[n+](C)c1	48.7 µM (active)
CC(C)[C@H](C(=O)OC(C#N)c1cccc(Oc2ccccc2)c1)c1ccc(OC(F)F)cc1 (stereo not given in full)	inactive
CC(C)(O)c1cnn2c(-c3ccc(F)c(-c4c(F)cccc4C#N)c3)cnc2n1	inactive
C[C@H]1O[C@@H](O[C@H]2[C@@H](O)C[C@H](O[C@H]3[C@@H](O)C[C@H](O[C@H]4CC[C@@]5(C)[C@H](CC[C@@H]6[C@@H]5CC[C@]5(C)[C@@H](C7=CC(=O)OC7)CC[C@]65O)C4)O[C@@H]3C)O[C@@H]2C)C[C@H](O)[C@@H]1O	0.124 µM (active)
CC1(C)[C@H](C(=O)O[C@H](C#N)c2cccc(Oc3ccccc3)c2)[C@@H]1/C=C(\Cl)C(F)(F)F	inactive
CC1(c2ccc(Oc3ccccc3)cc2)OC(=O)N(Nc2ccccc2)C1=O (stereo not given)	inactive
COc1cc(C=O)cc2c1[C@H](COC(N)=O)[C@]1(OC(C)=O)ON2C[C@H]2[C@@H]1N2C(C)=O	inactive
CC(C)CC(C)(c1ccc(O)cc1)c1ccc(O)cc1	49.1 µM (active)
CCOCn1c(-c2ccc(Cl)cc2)c(C#N)c(Br)c1C(F)(F)F	inactive
C[C@@H]1O[C@@H](O[C@H]2C[C@@H](O)[C@]3(CO)[C@H]4[C@H](O)C[C@]5(C)[C@@H](C6=CC(=O)OC6)CC[C@]5(O)[C@@H]4CC[C@]3(O)C2)[C@H](O)[C@H](O)[C@H]1O	0.0261 µM (active)
CN(C)C1CSSSC1	inactive
O=C(CCl)Nc1ccccc1	inactive
CCC(C)(C)C(=O)OC1=C(c2ccc(Cl)cc2Cl)C(=O)OC12CCCCC2	inactive
Oc1c(Br)c(Br)c(Br)c(Br)c1Br	inactive
BrC(Br)C(Br)(Br)Br	inactive
